Assay results reported in PubChem BioAssay AID1159580 (chemical genetic matrix, 2015).
About 2,000 (36%) of roughly 5,500 compounds were called active. Another 18% or so got no clear call; they are omitted. Rule as the data show it: active = normalized growth mostly below about 0.91 (no sharp cut-off); inconclusive = no clear call, values can overlap the other calls; inactive = mostly above about 0.92. This is one part of the list.

Experiment: chemical genetic growth profiling, strain panel (AID 1159580);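 also: tested at 20 µM; growth read once vehicle control cultures reached saturation at 30 °C; 1 = growth at the plate median or of vehicle wells; lower values mean less growth of the strain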
Conditions: S. cerevisiae deletion strains, growth OD
[1] = locus YAL021C, strain ccr4, stronger effect = lower value
[2] = locus YAL026C, strain drs2, stronger effect = lower value
[3] = locus YAL030W, strain snc1, stronger effect = lower value
[4] = locus YBL061C, strain skt5, stronger effect = lower value
[5] = locus YBR009C, strain hhf1, stronger effect = lower value
[6] = locus YBR023C, strain chs3, stronger effect = lower value
[7] = locus YBR171W, strain sec66, stronger effect = lower value
[8] = locus YBR231C, strain swc5, stronger effect = lower value
[9] = locus YBR279W, strain paf1, stronger effect = lower value
[10] = locus YCL011C, strain gbp2, stronger effect = lower value
[11] = locus YCL016C, strain dcc1, stronger effect = lower value
[12] = locus YCL061C, strain MRC1, stronger effect = lower value
[13] = locus YCL069W, strain vba3, stronger effect = lower value
[14] = locus YCR088W, strain abp1, stronger effect = lower value
[15] = locus YDL005C, strain med2, stronger effect = lower value
[16] = locus YDL040C, strain nat1, stronger effect = lower value
[17] = locus YDR001C, strain nth1, stronger effect = lower value
[18] = locus YDR069C, strain doa4, stronger effect = lower value
[19] = locus YDR137W, strain rgp1, stronger effect = lower value
[20] = locus YDR159W, strain sac3, stronger effect = lower value
[21] = locus YDR297W, strain sur2, stronger effect = lower value
[22] = locus YDR334W, strain swr1, stronger effect = lower value
[23] = locus YDR335W, strain msn5, stronger effect = lower value
[24] = locus YDR392W, strain spt3, stronger effect = lower value
[25] = locus YEL003W, strain gim4, stronger effect = lower value
[26] = locus YEL037C, strain rad23, stronger effect = lower value
[27] = locus YEL061C, strain CIN8 (second series), stronger effect = lower value
[28] = locus YER015W, strain faa2, stronger effect = lower value
[29] = locus YER016W, strain bim1, stronger effect = lower value
[30] = locus YER111C, strain swi4, stronger effect = lower value
[31] = locus YER155C, strain BEM2 (second series), stronger effect = lower value
[32] = locus YFR010W, strain ubp6, stronger effect = lower value
[33] = locus YGL167C, strain pmr1, stronger effect = lower value
[34] = locus YGL173C, strain kem1, stronger effect = lower value
[35] = locus YGL227W, strain vid30, stronger effect = lower value
[36] = locus YGL240W, strain doc1, stronger effect = lower value
[37] = locus YGL253W, strain hxk2, stronger effect = lower value
[38] = locus YHR013C, strain ard1, stronger effect = lower value
[39] = locus YHR027C, strain rpn1, stronger effect = lower value
[40] = locus YHR030C, strain SLT2, stronger effect = lower value
[41] = locus YHR079C, strain IRE1, stronger effect = lower value
[42] = locus YHR142W, strain chs7, stronger effect = lower value
[43] = locus YJL092W, strain hpr5, stronger effect = lower value
[44] = locus YJL095W, strain BCK1 (second series), stronger effect = lower value
[45] = locus YJL095W, strain BCK1, stronger effect = lower value
[46] = locus YJL115W, strain asf1, stronger effect = lower value
[47] = locus YJL129C, strain trk1, stronger effect = lower value
[48] = locus YJL154C, strain vps35, stronger effect = lower value
[49] = locus YJL164C, strain tpk1, stronger effect = lower value
[50] = locus YJL166W, strain qcr8, stronger effect = lower value
[51] = locus YJR066W, strain TOR1, stronger effect = lower value
[52] = locus YKL160W, strain elf1, stronger effect = lower value
[53] = locus YKR026C, strain gcn3, stronger effect = lower value
[54] = locus YKR091W, strain srl3, stronger effect = lower value
[55] = locus YLL001W, strain dnm1, stronger effect = lower value
[56] = locus YLL026W, stronger effect = lower value
[57] = locus YLL041C, strain sdh2, stronger effect = lower value
[58] = locus YLR027C, strain aat2, stronger effect = lower value
[59] = locus YLR113W, strain HOG1, stronger effect = lower value
[60] = locus YLR221C, strain rsa3, stronger effect = lower value
[61] = locus YLR258W, strain gsy2, stronger effect = lower value
[62] = locus YLR262C, strain YPT6 (second series), stronger effect = lower value
[63] = locus YLR320W, strain mms22, stronger effect = lower value
[64] = locus YLR342W, strain FKS1, stronger effect = lower value
[65] = locus YLR357W, strain rsc2, stronger effect = lower value
[66] = locus YLR370C, strain arc18, stronger effect = lower value
[67] = locus YLR384C, strain iki3, stronger effect = lower value
[68] = locus YML120C, strain ndi1, stronger effect = lower value
[69] = locus YMR058W, strain fet3, stronger effect = lower value
[70] = locus YMR125W, strain sto1, stronger effect = lower value
[71] = locus YMR129W, stronger effect = lower value
[72] = locus YMR205C, strain PFK2, stronger effect = lower value
[73] = locus YMR231W, strain pep5, stronger effect = lower value
[74] = locus YNL071W, strain lat1, stronger effect = lower value
[75] = locus YNL183C, strain NPR1, stronger effect = lower value
[76] = locus YNL209W, strain ssb2, stronger effect = lower value
[77] = locus YNL248C, strain rpa49, stronger effect = lower value
[78] = locus YNL322C, strain KRE1 (second series), stronger effect = lower value
[79] = locus YNR049C, strain mso1, stronger effect = lower value
[80] = locus YOR001W, strain rrp6, stronger effect = lower value
[81] = locus YOR070C, strain gyp1, stronger effect = lower value
[82] = locus YOR080W, strain dia2, stronger effect = lower value
[83] = locus YOR083W, strain WHI5, stronger effect = lower value
[84] = locus YOR106W, strain vam3, stronger effect = lower value
[85] = locus YOR231W, strain MKK1, stronger effect = lower value
[86] = locus YOR265W, strain rbl2, stronger effect = lower value
[87] = locus YOR270C, strain vph1, stronger effect = lower value
[88] = locus YOR290C, strain snf2, stronger effect = lower value
[89] = locus YPL051W, strain arl3, stronger effect = lower value
[90] = locus YPL078C, strain atp4, stronger effect = lower value
[91] = locus YPL106C, strain sse1, stronger effect = lower value
[92] = locus YPL240C, strain hsp82, stronger effect = lower value
[93] = locus YPL256C, strain CLN2, stronger effect = lower value
[94] = locus YJL187C, strain SWE1, stronger effect = lower value

Measured: normalized growth

C=CCSC[C@@H](N)C(=O)O
inactive: [1] 0.993 | [2] 0.986 | [3] 1.01 | [4] 0.996 | [5] 1 | [6] 0.987 | [7] 0.984 | [8] 1 | [9] 1 | [10] 0.982 | [11] 0.998 | [12] 0.981 | [13] 0.99 | [14] 0.994 | [15] 0.988 | [16] 1.01 | [17] 0.986 | [18] 0.994 | [19] 1.01 | [20] 0.991 | locus YDR195W, strain ref2 0.985 | [21] 1 | [22] 0.987 | [23] 0.997 | [24] 0.996 | [25] 0.996 | [26] 1.01 | [27] 0.999 | [28] 0.992 | [29] 1.01 | [30] 1.01 | [31] 1.03 | [32] 0.986 | [33] 0.992 | [34] 0.999 | [35] 0.986 | [36] 1 | [37] 0.993 | [38] 1 | [39] 1.01 | [40] 0.943 | [41] 0.96 | [42] 0.978 | [43] 0.989 | [44] 1.01 | [45] 0.936 | [46] 0.989 | [47] 0.992 | [48] 0.982 | [49] 1 | [50] 1 | [51] 0.901 | [52] 0.985 | [53] 0.986 | [54] 1.01 | [55] 0.987 | [56] 0.993 | [57] 0.985 | [58] 0.993 | [59] 0.973 | [60] 0.994 | [61] 0.99 | [62] 0.995 | [63] 1.01 | [64] 1.02 | [65] 1.01 | [66] 0.999 | [67] 0.993 | [68] 0.986 | [69] 0.992 | [70] 0.986 | [71] 0.985 | [72] 1 | [73] 0.998 | [74] 1 | [75] 0.914 | [76] 0.991 | [77] 0.995 | [78] 1 | [79] 0.997 | [80] 0.997 | [81] 0.992 | [82] 1 | [83] 1.02 | [84] 1 | [85] 0.968 | [86] 0.996 | [87] 1 | [88] 0.993 | [89] 0.998 | [90] 0.999 | [91] 0.986 | [92] 0.999 | [93] 0.948

C=CCSSSCC=C
inactive: [1] 0.962 | [2] 0.97 | [3] 0.989 | [4] 1 | [5] 0.957 | [6] 0.986 | [7] 0.994 | [8] 0.974 | [9] 0.991 | [10] 0.984 | [11] 1 | [12] 0.98 | [13] 0.973 | [14] 0.984 | [15] 0.97 | [16] 0.987 | [17] 0.988 | [18] 0.965 | [19] 0.984 | [20] 0.937 | locus YDR195W, strain ref2 0.944 | [21] 0.989 | [22] 0.966 | [23] 0.986 | [24] 0.782 | [25] 0.98 | [26] 0.958 | [27] 0.979 | [28] 0.976 | [29] 0.992 | [30] 0.991 | [32] 0.956 | [33] 0.983 | [34] 0.988 | [35] 0.995 | [36] 0.944 | [37] 0.987 | [38] 0.937 | [39] 1 | [42] 0.981 | [43] 0.966 | [44] 0.991 | [46] 0.975 | [47] 0.958 | [48] 0.979 | [49] 0.974 | [50] 0.976 | [94] 0.984 | [52] 0.995 | [53] 0.978 | [54] 0.983 | [55] 0.994 | [56] 0.991 | [57] 0.982 | [58] 0.972 | [60] 0.992 | [61] 0.999 | [62] 0.995 | [63] 0.967 | [64] 0.98 | [65] 0.891 | [66] 0.978 | [67] 1.01 | [68] 0.974 | [69] 0.975 | [70] 0.946 | [71] 0.98 | [72] 0.967 | [73] 0.978 | [76] 0.992 | [78] 0.974 | [79] 0.98 | [80] 0.96 | [81] 0.992 | [82] 0.972 | [83] 1 | [84] 0.949 | [86] 0.984 | [87] 0.941 | [88] 0.964 | [89] 0.979 | [90] 0.988 | [91] 0.976 | [92] 0.995
active: [31] 0.765 | [74] 0.847 | [77] 0.877

C=CCSCC=C
inactive: [1] 0.972 | [2] 0.971 | [3] 0.962 | [4] 0.979 | [5] 0.981 | [6] 0.987 | [7] 0.965 | [8] 1.03 | [9] 0.992 | [10] 0.966 | [11] 0.975 | [12] 0.972 | [13] 0.98 | [14] 0.99 | [15] 0.985 | [16] 0.993 | [17] 0.96 | [18] 0.947 | [19] 0.971 | [20] 0.991 | locus YDR195W, strain ref2 0.961 | [21] 0.982 | [22] 0.935 | [23] 0.987 | [24] 0.916 | [25] 0.986 | [26] 0.972 | [27] 0.982 | [28] 0.958 | [29] 0.991 | [30] 0.966 | [31] 0.974 | [32] 0.953 | [33] 0.971 | [34] 0.941 | [35] 0.986 | [36] 0.981 | [37] 0.967 | [38] 0.957 | [39] 0.96 | [40] 1.03 | [41] 1.03 | [42] 0.934 | [43] 0.961 | [44] 0.996 | [45] 1.03 | [46] 0.938 | [47] 0.95 | [48] 0.978 | [49] 0.981 | [50] 0.977 | [94] 0.986 | [51] 0.931 | [52] 1 | [53] 0.989 | [54] 0.983 | [55] 0.966 | [56] 0.974 | [57] 0.975 | [58] 0.953 | [59] 1.02 | [60] 0.973 | [61] 0.989 | [62] 0.983 | [63] 0.995 | [64] 0.983 | [65] 0.963 | [66] 0.977 | [67] 0.99 | [68] 0.973 | [69] 0.97 | [70] 0.966 | [71] 0.979 | [72] 0.969 | [73] 0.98 | [74] 0.991 | [75] 0.94 | [76] 0.985 | [77] 0.98 | [78] 0.955 | [79] 0.964 | [80] 0.992 | [81] 0.976 | [82] 0.974 | [83] 0.989 | [84] 0.977 | [85] 1.02 | [86] 1.01 | [87] 0.945 | [88] 0.903 | [89] 0.991 | [90] 0.988 | [91] 0.943 | [92] 0.974 | [93] 1.03
